Source: PubChem
Only some compounds are listed: those with a hit (about 3.4% of all), similar ones and a draw of the others.
GLS inh: glutaminase GLS (human) inhibition; O94925; GLS enzymatic activity, qHTS titration; Potency, µM (top dose mostly 45.5 µM), usual class: inhibitors; hit rate 0.21% among 410,000; AID 624170
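hKGA in 45 mM KH2PO4 pH 8.2, 0.02% Tween-20 with pin-transferred compounds; 1 mM L-glutamine (stock) plus glutamate oxidase/HRP/Amplex Red coupling added. Fluorescence read initially and after 30 min at RT.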
PKM2 activator: activators of human pyruvate kinase M2. purified PKM2, Kinase-Glo ATP luminescence, activation; response scale: 0% is enzyme alone, no compound. Potency, µM (doses to about 57.5 µM), actives largely listed as activators. hit rate 0.34% among 260,000. AID 1631; note: nearly all actives have a fitted effect of over 55% in size
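Purified hPK-M2 (>95% pure) converted ADP (0.1 mM final) to ATP with 0.5 mM PEP in 50 mM imidazole pH7.2, KCl, MgCl2, Tween 20, BSA; 1 h at room temperature. ATP detected by Kinase-Glo luminescence.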
PLK1 PBD inh: blocks phosphopeptide binding to human PLK1 polo-box domain; AID 720504; hit rate 2.8% among 360,000; Potency, µM, hits mostly inhibitors; P53350; Plk1 PBD binding of FITC phosphopeptide, fluorescence polarization; note: series mostly up to about 57 µM; nearly all actives have a fitted effect of over 65% in size
Target sequence (P53350 whole entry, looked up, the tested form may be a part): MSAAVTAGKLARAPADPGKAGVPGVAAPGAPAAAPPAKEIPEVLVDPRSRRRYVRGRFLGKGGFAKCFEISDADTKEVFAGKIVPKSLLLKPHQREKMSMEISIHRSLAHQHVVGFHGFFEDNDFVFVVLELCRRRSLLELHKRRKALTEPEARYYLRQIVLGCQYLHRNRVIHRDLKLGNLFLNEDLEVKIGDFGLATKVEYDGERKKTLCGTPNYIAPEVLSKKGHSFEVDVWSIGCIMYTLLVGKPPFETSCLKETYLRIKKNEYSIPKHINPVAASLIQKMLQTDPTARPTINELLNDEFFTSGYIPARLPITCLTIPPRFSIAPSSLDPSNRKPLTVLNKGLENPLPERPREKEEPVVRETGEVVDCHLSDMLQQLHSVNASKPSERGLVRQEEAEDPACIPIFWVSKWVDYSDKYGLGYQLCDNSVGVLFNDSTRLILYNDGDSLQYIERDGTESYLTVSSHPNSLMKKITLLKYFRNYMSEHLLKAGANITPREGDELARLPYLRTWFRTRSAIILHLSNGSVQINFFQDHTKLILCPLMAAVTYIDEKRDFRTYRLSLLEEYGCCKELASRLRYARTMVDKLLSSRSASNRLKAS
Mito fusion yeast: inhibitors of mitochondrial division or activators of mitochondrial fusion; hit rate 0.23% among 320,000; Potency, µM (series often up to 46.1 µM), most hits filed as activators; S. cerevisiae fusion-defective mutant growth rescue, CellTiterGlo 48 h; note: nearly all actives have a fitted effect of over 45% in size
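Luminescent cell viability in 1536-well qHTS format served as the measure of rescued growth in ts fusion-mutant S. cerevisiae cultured on non-fermentable YPEG for 48 hours at 37C.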
VDR inhibitor: blocks the human vitamin D receptor | VDR-SRC2-3 peptide fluorescence polarization, 2 h | P11473 | Potency, µM, hits mostly inhibitors | hit rate 0.93% among 400,000
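Fluorescence polarization assay measuring small-molecule disruption of VDR binding to the coregulator peptide SRC2-3. Compounds were pin-transferred (23 nl) into the reagent mix and incubated 2 h at room temperature before reading.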
GCN5L2 inh: blocks human GCN5L2 histone acetyltransferase | Q92830 | GCN5L2 HAT assay, ThioGlo1 CoA-SH fluorescence | Potency, µM (series often up to 58.9 µM), actives largely listed as inhibitors | hit rate 0.21% among 390,000 | AID 504327
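ThioGlo1-coupled HAT assay: 20nM GCN5L2, 70uM acetyl-CoA, 75uM H3(1-25) peptide, pH 7.5. Fluorescence read at 340/540nm at start and after 20 min at room temperature.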
Numbers stand for hits; - = inactive; ? = inconclusive; . = no result shown; ! = not active in a repeat; [ ] = dose if it differs, or a comment. Calls come from the whole dose curve; as a rule, active = well fitted curve in the direction sought with a large enough effect; inconclusive = small, poorly fitted or top-dose-only effect, or another doubt; inactive = no such curve, though single readings can be large; an effect the other way counts as inactive or inconclusive.

SMILES	GLS inh	PKM2 activator	PLK1 PBD inh	Mito fusion yeast	VDR inhibitor	GCN5L2 inh
CCc1ccccc1NC(=O)CSC1=C(C#N)C(c2ccc(O)c(OC)c2)C2=C(CCCC2=O)N1 (stereo not given)	?	-	10.6µM	-	-	-
CC[C@@H](C)C(N)C(=O)O (stereo not given in full)	-	.	.	.	-	-
N[C@@H](Cn1cc(F)c(=O)[nH]c1=O)C(=O)O	.	.	.	.	-	-
Cc1cc(NC(=O)CCCN2C(=O)c3cccnc3C2=O)no1	?	-	3µM	-	-	-
O=C1CCCN2N=C(SCC(=O)Nc3ccc([N+](=O)[O-])cc3)SC2=N1	-	-	38µM	-	?	-
Cc1cc(C(=O)COC(=O)c2ccc[nH]c2=O)c(C)n1-c1ccc(Br)cc1	-	-	-	-	-	-
COc1ccc(-c2cc(C(F)(F)F)nc(NCc3ccco3)n2)cc1OC	-	-	-	-	-	22µM
COc1cc(/C=N/Nc2cc(C)nc(N)n2)ccc1O	10µM	.	-	-	-	-
CCCCCCCCC(=O)N1C(C)CCC1C (stereo not given)	-	.	-	.	.	.
O=C(NCCOc1ccccc1Cl)C(=O)NCCOc1ccccc1Cl	-	?	-	-	-	-
CC(C)CCN1C(=O)c2ccccc2C1c1nnnn1C(C)C (stereo not given)	-	.	-	.	.	.
N#CCCN1CCCN(CCC#N)CCN(CCC#N)CCCN(CCC#N)CC1	-	.	-	-	-	-
Cc1ccc2nc(SCC(=O)c3ccc4c(c3)NC(=O)CO4)[nH]c2c1	-	-	-	-	-	-
Cc1cc(NS(=O)(=O)c2ccc(NC(=O)COc3c(C)cc(Br)cc3C)cc2)no1	7.9µM	-	-	-	-	-
CC(C)n1c2ccccc2c2nnc(SCC(=O)Nc3ccccc3C(=O)O)nc21	-	-	27µM	-	-	-
Oc1oc(-c2ccccc2)nc1C=Nc1ccccc1	-	-	-	-	-	-
O=C(O)CCN1C(=O)C2C3CC(C2C1=O)C1C(c2ccccc2)c2sc(=O)[nH]c2SC31 (stereo not given)	-	-	-	-	-	-
Oc1ccc(NCc2ccccc2OCc2ccc(Cl)cc2)cc1	-	.	.	.	?	-
Cc1sc2nc[nH]c(=O)c2c1-c1ccc(F)cc1	-	-	-	-	-	?
Cc1ccc(-c2nnc(-c3cccc(Br)c3)o2)cc1	-	-	27µM	-	?	-
O=C(CSc1nc2ccsc2c(=O)n1Cc1ccccc1Cl)NCc1ccc(F)cc1	-	.	.	.	-	-
O=S(=O)(Nc1cc(Sc2ncn[nH]2)c(O)c2ccccc12)c1ccccc1	-	-	2.1µM	-	?	22µM
COc1ccc(OCc2nnc(SCC(=O)N(C)Cc3ccccc3)n2N)cc1	-	-	11µM	-	79µM	-
CCCc1c(C)[nH]c2ccc(C(=O)O)cc2c1=S	7.08µM	-	13.4µM	-	-	-
Cc1nn(-c2ccccc2)c2nc(C3CC3)cc(C(=O)Nc3ccc(F)cc3)c12	-	.	.	.	-	-
SMILES	GLS inh	PKM2 activator	PLK1 PBD inh	Mito fusion yeast	VDR inhibitor	GCN5L2 inh
O=C(O)CCSc1ccc([N+](=O)[O-])cc1[N+](=O)[O-]	-	-	12µM	-	?	-
CCCC(C(=O)Nc1ccc2c(C)cc(=O)oc2c1)c1ccccc1 (stereo not given)	-	-	-	-	-	-
COc1cc(C=C2C(=O)OC(C)(C)OC2=O)ccc1OCC(=O)Nc1ccccc1	-	-	19µM	-	-	-
Cn1c(=O)n(C)c2cc(S(=O)(=O)NCc3ccco3)ccc21	-	?	-	-	-	-
Cc1ccc2c(c1)c(N=O)c(O)n2Cc1ccc(Cl)cc1	-	-	-	10µM	-	-
Oc1cccc(-c2ccc3nccn3c2)c1	-	.	-	.	.	.
CC1(C)CC(=O)C(=Cc2cn(-c3ccccc3)nc2-c2ccc(Cl)cc2)C(=O)C1	?	-	1.2µM	-	?	-
CC1Cc2ccccc2N1C(=O)CCS(=O)(=O)c1ccc2c(c1)NC(=O)CS2 (stereo not given)	-	.	18.9µM	-	?	-
CC1(C)O[C@H]2C[C@@H]3[C@H]4CCC5=CC(=O)C=C[C@]5(C)[C@@]4(F)[C@@H](O)C[C@]3(C)[C@]2(C(=O)CO)O1	-	.	.	.	-	-
Cc1ccc(CN(C)C(=O)C2CCCN2C(=O)c2cccs2)o1 (stereo not given)	-	14µM	-	-	-	-
CC1=Nn2c(nnc2-c2n[nH]c3c2CCC3)SC1	-	-	-	-	-	-
CCCCN1C(=O)/C(=C2\SC(N3CCCCC3)=NC2=O)c2ccccc21	-	-	23.8µM	?	-	-
Cc1ccc(NC(=O)CCS(=O)(=O)c2ccc(Br)s2)cc1	-	-	27µM	-	-	-
C=CCn1c(=S)[nH]c2scc(-c3cccs3)c2c1=O	-	-	-	-	-	-
CCCCCCC(=O)Oc1cccc(C2=CC(=O)CC(C)(C)C2=O)c1	-	.	-	.	.	.
Cc1ccc(OCc2nnc(SCC(=O)O)n2N)cc1	-	-	-	-	-	-
O=C1CSC(=Nc2ccc(Cl)cc2)N1Cc1ccco1	-	-	-	-	-	-
Cc1nn(C)c(Oc2cccc(Cl)c2)c1C#N	?	-	8.4µM	-	?	-
CCc1c(C)sc(NC(=O)c2cc(C)no2)c1C#N	-	-	29.9µM	-	-	-
CC(=O)Nc1ccc2c(c1)CCCC2	-	-	-	-	-	-
